Among the data in PubChem BioAssay are inhibition values, retold here.

The structures appear in SMILES notation. “And” between values parts separate entries of the source, which are not always exact repeats. Equal entries are not always repeated. A number with no mark means an inactive call. No rule for the calls is given here.

Botulinum neurotoxin type A (Clostridium botulinum), sequence (P0DPI0 whole entry, looked up): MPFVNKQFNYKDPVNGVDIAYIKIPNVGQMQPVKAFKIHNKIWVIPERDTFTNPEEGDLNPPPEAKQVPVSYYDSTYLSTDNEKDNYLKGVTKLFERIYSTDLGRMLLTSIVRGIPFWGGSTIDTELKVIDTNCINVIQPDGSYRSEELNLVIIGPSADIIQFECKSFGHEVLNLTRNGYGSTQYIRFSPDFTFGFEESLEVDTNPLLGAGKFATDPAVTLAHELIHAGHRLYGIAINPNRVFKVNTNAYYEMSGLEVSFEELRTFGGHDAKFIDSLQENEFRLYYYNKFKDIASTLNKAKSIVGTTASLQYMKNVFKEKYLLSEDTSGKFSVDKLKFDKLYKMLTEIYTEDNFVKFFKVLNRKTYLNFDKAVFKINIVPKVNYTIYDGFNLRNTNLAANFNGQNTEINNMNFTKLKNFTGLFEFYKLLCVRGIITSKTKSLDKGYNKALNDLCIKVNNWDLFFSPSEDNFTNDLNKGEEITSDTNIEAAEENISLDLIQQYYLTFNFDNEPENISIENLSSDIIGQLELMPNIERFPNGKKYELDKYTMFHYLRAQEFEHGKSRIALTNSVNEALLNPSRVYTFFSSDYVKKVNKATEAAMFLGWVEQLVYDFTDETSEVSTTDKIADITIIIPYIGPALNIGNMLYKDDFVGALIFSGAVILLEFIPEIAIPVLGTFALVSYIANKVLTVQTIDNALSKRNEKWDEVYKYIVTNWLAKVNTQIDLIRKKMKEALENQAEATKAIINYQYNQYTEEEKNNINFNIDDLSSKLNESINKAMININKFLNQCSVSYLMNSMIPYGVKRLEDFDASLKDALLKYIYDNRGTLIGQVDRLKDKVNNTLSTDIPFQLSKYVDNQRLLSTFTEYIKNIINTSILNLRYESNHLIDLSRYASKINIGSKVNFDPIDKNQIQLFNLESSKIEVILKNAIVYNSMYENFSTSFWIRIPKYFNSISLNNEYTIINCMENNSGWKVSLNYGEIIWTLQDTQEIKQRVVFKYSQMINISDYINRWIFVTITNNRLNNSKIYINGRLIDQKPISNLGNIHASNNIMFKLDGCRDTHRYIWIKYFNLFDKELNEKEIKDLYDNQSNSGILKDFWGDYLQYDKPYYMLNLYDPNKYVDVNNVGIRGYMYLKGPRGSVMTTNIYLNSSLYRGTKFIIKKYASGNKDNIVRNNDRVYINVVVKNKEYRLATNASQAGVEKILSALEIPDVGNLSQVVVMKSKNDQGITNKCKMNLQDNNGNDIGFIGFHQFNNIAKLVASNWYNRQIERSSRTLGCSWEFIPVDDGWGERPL
Lethal factor (Bacillus anthracis), sequence (P15917 whole entry, looked up): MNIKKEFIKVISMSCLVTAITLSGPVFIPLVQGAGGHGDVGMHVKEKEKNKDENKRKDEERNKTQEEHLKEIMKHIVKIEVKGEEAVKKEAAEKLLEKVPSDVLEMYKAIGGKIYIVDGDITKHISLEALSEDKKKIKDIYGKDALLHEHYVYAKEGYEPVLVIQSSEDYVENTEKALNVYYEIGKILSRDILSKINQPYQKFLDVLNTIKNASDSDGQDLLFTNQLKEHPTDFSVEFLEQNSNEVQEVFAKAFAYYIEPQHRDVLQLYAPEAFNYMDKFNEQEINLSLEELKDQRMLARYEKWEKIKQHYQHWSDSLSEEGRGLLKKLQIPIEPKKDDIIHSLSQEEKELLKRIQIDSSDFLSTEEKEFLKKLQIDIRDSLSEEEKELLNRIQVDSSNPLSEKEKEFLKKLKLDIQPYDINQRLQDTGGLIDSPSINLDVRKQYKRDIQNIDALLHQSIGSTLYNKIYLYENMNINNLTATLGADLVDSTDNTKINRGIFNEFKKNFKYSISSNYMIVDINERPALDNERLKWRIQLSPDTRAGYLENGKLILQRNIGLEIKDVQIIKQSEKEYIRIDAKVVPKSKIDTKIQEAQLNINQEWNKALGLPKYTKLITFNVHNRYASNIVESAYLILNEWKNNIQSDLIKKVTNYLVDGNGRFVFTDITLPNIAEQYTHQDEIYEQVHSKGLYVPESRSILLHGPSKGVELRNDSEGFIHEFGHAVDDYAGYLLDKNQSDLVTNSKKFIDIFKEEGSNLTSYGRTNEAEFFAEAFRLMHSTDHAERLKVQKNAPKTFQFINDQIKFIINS

One assay concerns the target Botulinum neurotoxin type A (Clostridium botulinum) (UniProt P0DPI0). Kind of assay: BoNT/A light chain protease inhibitors, biochemical, multiplex microsphere flow cytometry, validation set (AID 588460). The settings on record: at 10 µM, hits give high values. A general note: In flow cytometry, cells or beads pass a laser one at a time.
Turning to `COc1cccc(N2CC34C=CC(O3)C(C(=O)O)C4C2=O)c1` (configuration not stated), the inhibition is 0.3%.

`O=c1cc(Cn2ccnc2)c2cc3c(cc2o1)CCC3`: the inhibition is -1.1%.

Take `CN(C)C(=O)C(CCN1CCC(O)(c2ccc(Cl)cc2)CC1)(c1ccccc1)c1ccccc1`: the inhibition was -1.4%. `COc1cccc(/C=C/C(=O)c2c(O)cc(C)oc2=O)c1O`: the inhibition was 1.7%.

As to `COc1ccc(-c2coc3cc(O)cc(O)c3c2=O)cc1`, the inhibition was -0.7%. On the same count and under the same terms, with `CCN1C(=O)C(CC(=O)Nc2ccc(OC)cc2)N(CCc2ccc(F)cc2)C1=S` (configuration not stated) the figure was 1.4%; with `Nc1nc2c(ncn2COC(CO)CO)c(=O)[nH]1`, -1.1%. On the same count and under the same terms, with `CCOC(=O)[C@H](CCc1ccccc1)N[C@@H](C)C(=O)N1CCC[C@H]1C(=O)O` the figure was 0.2%; with `CC(=O)O[C@H]1C(=O)[C@@]2(C)[C@H]([C@H](OC(=O)c3ccccc3)[C@]3(O)C[C@H](OC(=O)[C@H](O)C(NC(=O)c4ccccc4)c4ccccc4)C(C)=C1C3(C)C)[C@]1(OC(C)=O)CO[C@@H]1C[C@@H]2O` (some centres not stated), -0.8%; with `CC1=C/C(=N\N=C2\NC(=O)C(CC(=O)Nc3ccccc3F)S2)CC(C)(C)C1` (configuration not stated), 0.8%. Same read-out and setting: to `CC1(C)CC(O)(CNCc2ccc3c(c2)OCO3)CCO1` (configuration not stated) belongs -0.9%; to `COc1ccc(C2C3CCCCC3(O)CCN2C(=O)c2cccs2)cc1` (configuration not stated), 2.1%. For the compound `Cc1coc2cc3oc(=O)c(CCC(=O)O)c(C)c3cc12`, the inhibition was -2%. Still for that read-out and setting: with `COc1ccc(C2C3=C(CC(C)(C)CC3=O)N(C)C3=C2C(=O)CC(C)(C)C3)cc1` the figure was 0.4%; with `Cc1oc2cc(O)ccc2c(=O)c1Oc1ccccc1Br`, -0.5%.

For `COc1ccc(C(=O)CCN2CCc3cc(OC)c(OC)cc3C2)cc1`, the inhibition was -0.3%.

As for `Cc1ccc(C(=O)N2CC3(C(C)C)CN(C(=O)c4ccc(C)cc4)CC(C(C)C)(C2)C3=O)cc1`, the inhibition was -0.5%.

Take `CCCCC[C@H](O)/C=C/[C@@H]1[C@@H](C/C=C\CCCC(=O)O)[C@H]2CO[C@@H]1C2`: the inhibition was -0.1%. On the same count and under the same terms, to `CCOC(=O)[C@H]1O[C@@H]1C(=O)N[C@@H](CC(C)C)C(=O)NCCC(C)C` belongs -1.4%; to `OCCN1CCN(CCCN2c3ccccc3Sc3ccc(C(F)(F)F)cc32)CC1`, -0.1%. The same measure, in the same setting: to `NC(CO)C(=O)NNCc1ccc(O)c(O)c1O` (configuration not stated) belongs -11.2%; to `CC1(C)S[C@@H]2[C@H](NC(=O)[C@H](N)c3ccccc3)C(=O)N2[C@H]1C(=O)O`, 2.2% and -0.7%; to `CNc1c2c(nn1C)CCCC2`, -1.3%.

The next assay has as its target Lethal factor (Bacillus anthracis) (UniProt P15917). Kind of assay: Bacillus anthracis lethal factor inhibition, microsphere flow cytometry protease assay, validation at 10 µM (AID 588461). Conditions: multiplex microsphere protease cleavage assay, hits give high values.
Turning to `CCCOc1ccc(-c2cc(C(=O)NCC3CCCO3)c3ccccc3n2)cc1` (configuration not stated), the inhibition was -5.1%.

For the compound `CCCCCCCC(=O)OCC(=O)[C@@]1(O)CC[C@H]2[C@@H]3CCC4=CC(=O)CC[C@]4(C)[C@H]3[C@@H](O)C[C@@]21C`, the inhibition was 4.7%. Same read-out and setting: with `COCCCC/C(=N\OCCN)c1ccc(C(F)(F)F)cc1` the figure was -0.1%. For the compound `O=C(Oc1cccccc1=O)c1ccccc1`, the inhibition was 0.9%.

As to `CCC(C(=O)OCCN(CC)CC)c1ccccc1` (configuration not stated), the inhibition is 3.3%. For the compound `Cc1ccccc1-c1coc2cc(O)ccc2c1=O`, the inhibition was 1.6%. On the same count and under the same terms, to `C[C@H](CCC(=O)O)[C@H]1CC[C@H]2[C@@H]3C(=O)C[C@@H]4CC(=O)CC[C@]4(C)[C@H]3CC(=O)[C@]12C` belongs -0.9%; to `CCC12CN3CC(CC)(CN(C1)C31C(=O)N(C)c3ccc(C)cc31)C2=O` (configuration not stated), -7.3%. The same measure, in the same setting: with `Cc1ccc(C2CC(c3cccs3)=NN2C(=O)c2ccco2)o1` (configuration not stated) the figure was 1.3%.

For `Nc1cccc2nc3ccccc3cc12`, the inhibition is 1.2%. Same read-out and setting: with `CN1CCC(=C2c3ccccc3CC(=O)c3sccc32)CC1` the figure was -4%. With `Cc1ccccc1C(OCCN(C)C)c1ccccc1` (configuration not stated), the inhibition is 2.5%.

Take `C[N+]12CCC(CC1)C(OC(=O)C(O)(c1ccccc1)c1ccccc1)C2` (configuration not stated): the inhibition was -0.4%.

Turning to `CC(C)NC[C@@H](O)c1ccc(O)c(O)c1`, the inhibition was -6.8%.

Turning to `CN(C)C(=O)Oc1cccc([N+](C)(C)C)c1`, the inhibition was 1.5% and 2.9%. Still for that read-out and setting: with `COc1cc2c(cc1OC)C(c1ccc(-c3cc(Cl)ccc3Cl)o1)=NCC2` the figure was -4.2%; with `COc1cccc(N2CC34C=CC(O3)C(C(=O)O)C4C2=O)c1` (configuration not stated), 6%; with `O=c1cc(Cn2ccnc2)c2cc3c(cc2o1)CCC3`, -3.2%. `CN(C)C(=O)C(CCN1CCC(O)(c2ccc(Cl)cc2)CC1)(c1ccccc1)c1ccccc1`: the inhibition was 7.3%. Turning to `COc1cccc(/C=C/C(=O)c2c(O)cc(C)oc2=O)c1O`, the inhibition is 5.4%. Turning to `COc1ccc(-c2coc3cc(O)cc(O)c3c2=O)cc1`, the inhibition is 0.1%. Same read-out and setting: to `CCN1C(=O)C(CC(=O)Nc2ccc(OC)cc2)N(CCc2ccc(F)cc2)C1=S` (configuration not stated) belongs 1.4%; to `Nc1nc2c(ncn2COC(CO)CO)c(=O)[nH]1`, -4.8%. With `CCOC(=O)[C@H](CCc1ccccc1)N[C@@H](C)C(=O)N1CCC[C@H]1C(=O)O`, the inhibition is 3.9%. As for `CC(=O)O[C@H]1C(=O)[C@@]2(C)[C@H]([C@H](OC(=O)c3ccccc3)[C@]3(O)C[C@H](OC(=O)[C@H](O)C(NC(=O)c4ccccc4)c4ccccc4)C(C)=C1C3(C)C)[C@]1(OC(C)=O)CO[C@@H]1C[C@@H]2O` (some centres not stated), the inhibition was 4.6%.

In the case of `CC1=C/C(=N\N=C2\NC(=O)C(CC(=O)Nc3ccccc3F)S2)CC(C)(C)C1` (configuration not stated), the inhibition is 2.8%.

In the case of `CC1(C)CC(O)(CNCc2ccc3c(c2)OCO3)CCO1` (configuration not stated), the inhibition was 1.2%. In the case of `COc1ccc(C2C3CCCCC3(O)CCN2C(=O)c2cccs2)cc1` (configuration not stated), the inhibition was 5.5%. Same read-out and setting: with `Cc1coc2cc3oc(=O)c(CCC(=O)O)c(C)c3cc12` the figure was -2.2%. Take `COc1ccc(C2C3=C(CC(C)(C)CC3=O)N(C)C3=C2C(=O)CC(C)(C)C3)cc1`: the inhibition was -5.6%.

Take `Cc1oc2cc(O)ccc2c(=O)c1Oc1ccccc1Br`: the inhibition is -0.7%. Same read-out and setting: to `COc1ccc(C(=O)CCN2CCc3cc(OC)c(OC)cc3C2)cc1` belongs -2.9%; to `Cc1ccc(C(=O)N2CC3(C(C)C)CN(C(=O)c4ccc(C)cc4)CC(C(C)C)(C2)C3=O)cc1`, -2.5%. Same read-out and setting: with `CCCCC[C@H](O)/C=C/[C@@H]1[C@@H](C/C=C\CCCC(=O)O)[C@H]2CO[C@@H]1C2` the figure was 3.3%; with `CCOC(=O)[C@H]1O[C@@H]1C(=O)N[C@@H](CC(C)C)C(=O)NCCC(C)C`, -2.8%; with `OCCN1CCN(CCCN2c3ccccc3Sc3ccc(C(F)(F)F)cc32)CC1`, -5.1%. In the case of `NC(CO)C(=O)NNCc1ccc(O)c(O)c1O` (configuration not stated), the inhibition was -25.4%.

As for `CC1(C)S[C@@H]2[C@H](NC(=O)[C@H](N)c3ccccc3)C(=O)N2[C@H]1C(=O)O`, the inhibition is 5% and -3%. Still for that read-out and setting: with `CNc1c2c(nn1C)CCCC2` the figure was -3.5%.

One may read the inhibition as the change of the read-out against control, counted positive when it falls.
